The structures appear in SMILES notation. Results with a measured potency or affinity are listed apart. Activity calls are given as the source filed them.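 Rule for the calls: active = viability loss with half-effect dose no higher than twice the top dose, at all three exposure times; inconclusive = exposure times disagree or give unclear fits; inactive = inactive at every exposure time.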

The experiment can be described thus: SNB-19 glioblastoma cell viability over time, late-stage follow-up, mechanism study for HRAS target identification, CellTiter-Glo ATP luminescence, 8-48 h, dry powder (AID 720611).

With `Cc1onc(C(=O)N2CCN(C(c3ccncc3)c3ccncc3)CC2)c1[N+](=O)[O-]`, the call was inactive.
Then `CCC(=O)N(c1ccc(OC)c(Cl)c1)C(C(=O)NCCc1ccccc1)c1cccs1` (configuration not stated), with “inactive”.

The record behind these values is PubChem BioAssay AID720611 (Broad Institute, 2013).
